# Screens: PubChem, National Center for Advancing Translational Sciences (NCATS)
# Hits are enriched below; roughly 2.4% of the tested compounds scored in any of these assays.
# FEN1 inhibitor: inhibitors of human flap endonuclease 1. P39748. Recombinant FEN1 flap cleavage, fluorescence, 15 min. 0.35% of 390,000 active. Potency, µM (top dose mostly 114 µM), without a hit: at the highest dose activity change, negative = inhibition, hits mostly inhibitors; also: % is scaled to controls: 0 for no effect and ±100 for the full control effect; nearly all actives have a fitted effect of over 65% in size
#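 With each library titrated from low to high concentration, compounds met 10 nM FEN1 for 15 min at room temperature before 50 nM substrate was added; readings at 0 and 15 min fed four-parameter Hill curve fits.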
# WRN helicase inh: blocks human WRN helicase. Potency, µM (doses to about 114 µM), for inactives: at the top dose activity change, negative = inhibition, actives largely listed as inhibitors. AID 651768. 0.46% of 360,000 active. WRN helicase unwinding, fluorescent forked duplex, kinetic; also: % is scaled to controls: 0 for no effect and ±100 for the full control effect; nearly all actives have a fitted effect of over 55% in size
#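 Kinetic fluorescence helicase assay: unwinding of a quenched forked DNA duplex (100 nM final) with 2 mM ATP final raises red fluorescence (525/598 nm). Compounds sat 15 min at room temperature with 20 nM WRN beforehand.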
# Pol iota inh: inhibitors of human DNA polymerase iota; Q9UNA4; Pol iota fluorescent replication assay, 10 min; Potency, µM (top dose mostly 115 µM), inactives show at the top dose activity, negative = inhibition, most hits filed as inhibitors; 1% of 390,000 active
#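 Fluorescent replication assay read twice, at 0 min and 10 min after adding 50 nM (final) substrate. Enzyme (10 nM) and compounds were first incubated 15 min at room temperature; enzyme-free buffer wells were negative controls.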
# POLB inh: blocks human DNA polymerase beta activity; P06746; Pol beta primer extension/strand displacement, fluorescence kinetic; Potency, µM (doses to about 114 µM), inactives show top-dose activity change, negative = inhibition, most hits filed as inhibitors; 1.3% of 340,000 active; AID 485314; also: % is scaled to controls: 0 for no effect and ±100 for the full control effect
#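 Human Pol beta at 10 nM; strand-displacement substrate 50 nM final. Compound exposure 15 min at room temperature before start, reaction 10 min at room temperature.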
# Pol eta inh: inhibitors of human DNA polymerase eta; AID 588591; recombinant Pol eta, fluorescent DNA replication assay; 1.2% of 390,000 active; Q9Y253; Potency, µM (highest dose often 114 µM), without a hit: at the highest dose activity change, negative = inhibition, hits mostly inhibitors; also: % is scaled to controls: 0 for no effect and ±100 for the full control effect
#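 Pol eta (10 nM) was preincubated with compounds for 15 min at room temperature, after which fluorescent replication substrate (50 nM final) was added to start the reaction. Fluorescence was read kinetically at 0 and 10 min.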
# POLK inh: blocks human DNA polymerase kappa activity. Q9UBT6. purified Pol kappa, fluorescent DNA synthesis assay, 10 min. Potency, µM (titrated, usually from 107 µM), for the others: at the top dose activity, negative = inhibition, most hits filed as inhibitors. 0.53% of 400,000 active. AID 588579; also: % is scaled to controls: 0 for no effect and ±100 for the full control effect
# Target sequence (Q9UBT6 whole entry, looked up): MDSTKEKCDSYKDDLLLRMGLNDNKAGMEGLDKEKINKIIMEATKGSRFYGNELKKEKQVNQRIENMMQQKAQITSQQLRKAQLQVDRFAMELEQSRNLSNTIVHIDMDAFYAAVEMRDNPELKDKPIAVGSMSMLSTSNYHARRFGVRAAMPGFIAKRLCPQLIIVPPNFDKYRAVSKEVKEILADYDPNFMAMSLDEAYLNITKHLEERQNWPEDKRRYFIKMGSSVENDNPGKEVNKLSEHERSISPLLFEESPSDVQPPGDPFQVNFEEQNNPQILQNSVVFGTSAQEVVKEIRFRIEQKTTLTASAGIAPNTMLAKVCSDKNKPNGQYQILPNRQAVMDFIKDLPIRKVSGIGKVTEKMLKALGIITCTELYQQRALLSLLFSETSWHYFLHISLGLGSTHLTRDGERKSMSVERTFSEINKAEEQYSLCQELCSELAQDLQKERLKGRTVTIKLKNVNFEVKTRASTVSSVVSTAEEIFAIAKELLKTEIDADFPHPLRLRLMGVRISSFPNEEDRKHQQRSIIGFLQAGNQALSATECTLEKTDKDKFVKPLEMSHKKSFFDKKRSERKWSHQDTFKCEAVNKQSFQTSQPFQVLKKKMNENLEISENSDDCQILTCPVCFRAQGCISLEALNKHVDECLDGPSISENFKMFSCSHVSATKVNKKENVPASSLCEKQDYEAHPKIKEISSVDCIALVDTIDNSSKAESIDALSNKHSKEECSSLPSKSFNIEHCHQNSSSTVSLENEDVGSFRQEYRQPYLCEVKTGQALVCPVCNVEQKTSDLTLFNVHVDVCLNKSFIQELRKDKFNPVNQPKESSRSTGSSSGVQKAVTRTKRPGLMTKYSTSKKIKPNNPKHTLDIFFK
#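 10 nM Pol kappa was preincubated with compounds for 15 min at room temperature. Reaction started with 50 nM (final) substrate. Fluorescence read kinetically at 0 and 10 min.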
# * marks the source's active call; other numbers are inactive results; u = inconclusive; x = no result shown; [ ] = dose if it differs, or a comment. Calls follow the shape of the dose curve; as a rule, active = well fitted curve in the direction sought with a large enough effect; inconclusive = small, poorly fitted or top-dose-only effect, or another doubt; inactive = no such curve, though single readings can be large; an effect the other way counts as inactive or inconclusive. Potency is read from the fitted curve at half-maximal effect.
SMILES,FEN1 inhibitor,WRN helicase inh,Pol iota inh,POLB inh,Pol eta inh,POLK inh
COc1cc(C(c2c(C)[nH][nH]c2=O)c2c(C)[nH][nH]c2=O)ccc1OC(=O)c1cccc([N+](=O)[O-])c1,1%,-9%,10µM*,10%,-7%,-17%
O=C(NCCn1cc(SCc2ccccc2)c2ccccc21)c1cccs1,89µM*,x,89µM*,17%,-18%,u
COc1cc(/C=N/NC(=O)CC#N)cc(Br)c1O,-2%,-11%,45µM*,6%,-27%,-16%
CC(C)N1CCN(Cc2ccccc2-c2ccco2)CC1CCO (configuration not stated),0%,7%,13%,9%,-9%,14%[60.1 µM]
O=C1C(C=NCc2ccncc2)=C(O)c2ccccc21,-2%,-1%,5%,-17%,12%,-4%
O=C(CCOc1ccccc1)NO,-2%,x,13%,x,x,3%
c1ccc(-c2nnc(-c3ccco3)o2)cc1,-3%,3%,2%,-1%,-15%,-4%
CC1(C(=O)NCc2ccc(F)cc2)Oc2ccccc2NC1=O (configuration not stated),0%,-29%,2%,-24%,5%,-8%
Fc1ccccc1N1CCN(C(c2ccncc2)c2nnnn2C2CCCC2)CC1 (configuration not stated),8%,-3%,79µM*,4%,-13%,-5%
O=C(O)/C=C/c1ccc(S(=O)(=O)Nc2ccc(OCc3ccccc3)cc2)cc1,7%,-9%,-14%,u,-10%,-7%
CCOC(=O)c1ccc(NC(=O)CC2Nc3cccc4cccc(c34)NC2=O)cc1 (configuration not stated),u,x,3.5µM*,-3%,-20%,14µM*
Cc1ccc(O)c2ncccc12,x,x,x,x,x,-3%[19.4 µM]
O=S(=O)(Nc1nccs1)c1cc(Cl)ccc1Cl,3%,-12%[57.1 µM],u,-2%,25µM*,0%
O=C(N/N=C/c1ccc(Sc2ccccn2)o1)c1cc2ccccc2cc1O,50µM*,u,20µM*,18µM*,18µM*,28µM*
O=C(O)C1=C[C@@H](c2ccccc2)C[C@@H](OCc2ccc(CO)cc2)O1,17%,-2%,-3%,-4%,-5%,-8%
Cc1ccc(CS(=O)Cc2ccc(C(=O)NCc3ccc4c(c3)OCO4)o2)cc1 (configuration not stated),-15%,4%,39%,43%,-25%,2%
COc1cccc(Nc2nnc(-c3cc4ccc(O)cc4oc3=O)s2)c1,-21%,x,u,u,x,0%[60.1 µM]
NC(=O)[C@@H]1CCNc2c(I)cc([N+](=O)[O-])cc2C(=O)N[C@@H](CCC(=O)O)C(=O)N[C@@H](CO)C(=O)N1,-2%,-15%[57.1 µM],u,-7%,22µM*,u
COc1cc2nc(Cl)nc(NC(C)C)c2cc1OC,-5%,x,13%,x,x,-22%
N=c1c(C(=O)NCc2ccc(F)cc2)cc2c(=O)n3ccccc3nc2n1Cc1ccco1,-1%,-22%,18µM*,u,40µM*,u
CCOc1ccc(CCNC(=O)c2cccc(-n3c(C)nc4cccnc43)c2C)cc1,1%,x,47%,0%,-17%,2%
CC[C@H](C)[C@H](NC(=O)[C@H](CC(=O)O)NC(=O)[C@H](CC(C)C)NC(=O)[C@H](Cc1cnc[nH]1)NC(=O)[C@H](C)NC(=O)[C@H](Cc1ccccc1)NC(=O)[C@H](Cc1ccc(O)cc1)NC(=O)[C@@H](NC(=O)[C@H](C)NC(=O)[C@H](CCC(=O)O)NC(=O)[C@H](CCC(=O)O)NC(=O)[C@H](CC(=O)O)NC(=O)CCC(=O)O)C(C)C)C(=O)N[C@H](C(=O)N[C@@H](Cc1c[nH]c2ccccc12)C(=O)O)[C@@H](C)CC,x,x,x,x,x,-8%[60.1 µM]
CC(=O)Nc1ccc(NC(=O)C(C)OC(=O)/C(C#N)=C/c2ccc(N(C)C)cc2)cc1 (configuration not stated),u,u,u,x,u,-4%
CC1CCc2c(sc(NC(=O)c3cccn3C)c2C(N)=O)C1 (configuration not stated),12%,-6%[11.6 µM],u,x,32µM*,-22%
COc1ccccc1-c1cc2nc(C)cc(C)n2n1,3%,-5%,41%,89µM*,-20%,0%
SMILES,FEN1 inhibitor,WRN helicase inh,Pol iota inh,POLB inh,Pol eta inh,POLK inh
Cc1nn(-c2ccccc2)c(C)c1C(=O)NCc1cccs1,-2%,2%,28%,47%,-13%,4%
CCCNc1c(F)c(F)c2c(C)c3ccccc3nc2c1F,-15%,u,7.9µM*,-12%,-8%,79µM*
O=C[C@@H]1CCCN1C(=O)[C@@H]1CCCN1C(=O)OCc1ccccc1,x,x,x,x,x,7%[19.4 µM]
Cc1ccc(C(=O)Nc2nc(-c3ccccn3)cs2)o1,-2%,-10%,-45%,-16%,-20%,-16%
CCCn1c(=O)n(-c2ccccc2Cl)c(=O)c2sc3ccccc3c21,17%,x,45%,3%,-15%,-2%
O=C(Nc1nc(-c2ccco2)c(-c2ccco2)s1)C1CCC1,-26%,u,u,u,25µM*,u
C=C[C@@H]1c2cc(C)ccc2N(S(=O)(=O)c2ccc(C)cc2)[C@H](c2ccc(C(=O)OC)cc2)C1(C#N)C#N,13%,x,12%,x,x,-4%
O=C(O)c1cccnc1SCC(=O)N1CCCc2ccccc21,-14%,-6%[11.6 µM],u,u,20µM*,-38%
Cc1cccc(-c2nnn3c2nc(NCCc2ccc(S(N)(=O)=O)cc2)c2ccccc23)c1,-2%,-33%,u,10µM*,u,0%
CC(C)(C)C(=O)OCCNc1nc(-c2cccs2)nc2ccccc12,-16%,x,13%,x,x,-3%
CC(=O)N1c2ccc(S(=O)(=O)NCC3CCC(C(=O)Nc4cccc(C)c4C)CC3)cc2CC1C (configuration not stated),18%,x,u,22µM*,-19%,-20%
Oc1ccc(NCc2cccs2)cc1,8%,-27%,32µM*,43%,-18%,-12%
COc1cccc(NC(=O)CSc2nc(=O)[nH]c3c2CCCC3)c1,17%,x,11%,-1%,-6%,-10%[60.1 µM]
COc1cc(/C=C2\SC(=O)N(Cc3ccc(Cl)cc3)C2=O)cc([N+](=O)[O-])c1O,u,-6%[11.6 µM],u,8%,79µM*,-18%
COc1cccc(NC(=O)/C(C#N)=C\c2cn(Cc3ccc(C)cc3)c3ccccc23)c1,-6%,x,29%,1%,-13%,7%
O=C(Nc1nc2n(n1)C(c1ccccc1)C=C(c1ccccc1)N2)c1ccccc1 (configuration not stated),9%,x,-9%,3%,-4%,-9%
O=C(O)c1ccccc1C=NNc1ccc([N+](=O)[O-])cn1,-12%,-3%,7%,x,-17%,-11%
CCOc1cccc(CNc2ccc(O)cc2)c1OCc1ccc(Cl)cc1,-24%,u,11µM*,12%,50µM*,-21%
